Screening data (PubChem BioAssay)
PriA SSB inh: inhibitors of Klebsiella pneumoniae PriA binding to SSB C-terminal tail, primary screen, biochemical, AlphaScreen; PriA–SSB C-terminal tail interaction (Klebsiella pneumoniae); AlphaScreen SSBct-PriA binding, biotinylated peptide; inhibition, % at 33 µM; 430,000 compounds, 0.6% hits; AID 1272365, 2023; in the data active = inhibition mostly above about 37%, no sharp cut-off; inactive = mostly below about 20%;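 also: plate controls were negative control peptide for no effect and reference peptide for full effect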
DUSP3 inh: VHR1 phosphatase inhibitors, primary screen, biochemical, absorbance, uHTS | Dual specificity protein phosphatase 3 (Homo sapiens), P51452 | recombinant VHR phosphatase, pNPP absorbance | inhibition, % at 13.3 µM | 290,000 compounds, 0.52% hits | AID 1654, 2009; in the data active = inhibition above about 50%
Target sequence (P51452 whole entry, looked up): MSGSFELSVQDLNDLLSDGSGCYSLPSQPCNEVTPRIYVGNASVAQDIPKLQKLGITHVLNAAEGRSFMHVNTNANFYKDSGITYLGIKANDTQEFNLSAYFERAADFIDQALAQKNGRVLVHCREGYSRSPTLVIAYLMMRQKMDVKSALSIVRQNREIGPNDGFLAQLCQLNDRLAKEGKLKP
3CLpro inhibitor: SARS-CoV 3CLpro protease inhibitors, primary screen, biochemical, quenched FRET; Replicase polyprotein 1ab (Severe acute respiratory syndrome coronavirus), P0C6X7; recombinant SARS-CoV 3CLpro, quenched FRET peptide cleavage; inhibition, % at 6 µM; 290,000 compounds, 0.14% hits; in the data active = inhibition above about 12%
CCHFV vOTU inh: CCHFV vOTU protease inhibitors, primary screen, biochemical, Pep-AMC substrate, fluorescence; Crimean-Congo hemorrhagic fever virus L polyprotein viral ovarian tumor (vOTU) protease …; inhibition, % at 11.5 µM; 370,000 compounds, 0.55% hits; AID 651958, 2012; in the data active = inhibition above about 30%; also: 0% = vehicle wells with enzyme and 100% = no enzyme wells
Mtb hypoxia rep: PubChem AID 1159583. M. tuberculosis hypoxia-regulated fluorescent reporter, fluorescence. fluorescence inhibition, % (test concentration not listed). 300,000 compounds, 0.1% hits; in the data active = fluorescence inhibition mostly above about 23%, no sharp cut-off; inactive = mostly below about 17%
Numbers without * were called inactive; i = inactive; . = not tested or not shown; ! = a repeat was not active. An excerpt weighted towards active compounds, which were near 1.3% of everything screened.

SMILES	PriA SSB inh	DUSP3 inh	3CLpro inhibitor	CCHFV vOTU inh	Mtb hypoxia rep
CCCN1CCCc2cc(CCNC(=O)COc3ccc(OC)cc3)ccc21	74.0*	.	.	.	.
CCN(C[C@H]1N[C@@](Cc2ccccc2)(C(=O)OC)[C@H]2C(=O)N(Cc3ccccc3)C(=O)[C@@H]12)S(=O)(=O)c1ccc(OC)cc1	6.6	.	.	1.8	-5.0
Cc1sc2ncnc(N3CCN(c4ncccn4)CC3)c2c1C	-2.1	57.9*	0.6	1.2	9.0
C=CCSc1ncc(-c2ccc(OC)cc2)n1-c1cccc(Cl)c1	32.0*	.	.	.	.
Cc1noc(C)c1C(=O)Nc1cccc2ncccc12	-13.5	53.3*	0.4	8.8	0.0
CCc1ccccc1NC1=NCC(=O)N1Cc1ccc(OC)cc1	-7.2	20.0	-6.6	-2.5	.
Cc1ccc(N2CC(C(=O)NCCn3ccnc3-c3ncccn3)CC2=O)cc1C (stereo not given)	43.0*	.	.	.	.
NNC(=O)c1sc(-c2ccc(Cl)cc2)cc1N	-3.6	51.3*	0.5	2.8	6.1
O=C1CCc2cc(S(=O)(=O)NCC3CCN(S(=O)(=O)C4CC4)CC3)cc3c2N1CC3	39.0*	.	.	.	.
C=C(C)C(=O)N1CC2(CC(c3cccc(NC(=O)CCCCC)c3)=NO2)CC1C(N)=O (stereo not given)	.	.	.	.	6.0
Oc1cccc2ccc(Nc3ccccn3)nc12	102.5*	1.8	0.9	-2.7	15.7
Cc1ccc(C(c2ccc(C)o2)c2cccc([N+](=O)[O-])c2O)o1	45.1*	-0.5	5.4	5.6	19.3
COc1cc(/C=N/Nc2ccc(C(=O)O)cc2)cc(OC)c1OC	i	17.0	1.7	-0.4	.
O=C(O)c1ccc(C=NN2CCN(c3ccccc3)CC2)cc1	2.5	.	.	.	3.9
Cc1cccc(NCc2ccc(O)c3ncccc23)c1	46.6*	7.5	-1.5	-0.8	-0.7
O=[N+]([O-])c1ccc(NN=C2CC3CC=CC23)c([N+](=O)[O-])c1 (stereo not given)	52.1*	.	.	.	7.5
CCC(C)c1ccccc1OCC(O)CN1CCN(CCN2C(=O)c3cccc4cccc(c34)C2=O)CC1 (stereo not given)	46.0*!	.	.	.	.
C=C(C)Cn1c([C@H](C)NC(=O)c2ccco2)nc2ccccc21	-9.0	.	.	.	.
CCOc1ccc(N)c([N+](=O)[O-])c1	39.0*	.	.	.	.
O=C1NC(=O)N(c2ccc3c(c2)OCO3)C(=O)C1=Cc1ccc(N2CCCC2)o1	.	.	.	.	40.1*
O=C(NC1CCN(S(=O)(=O)c2ccc(F)cc2)CC1)c1ccc(F)cc1	-8.4	55.7*	-0.9	-5.9	-3.3
O=C(NCCCn1cccc1)c1ccccc1C(=O)c1ccccc1	13.0	.	.	.	.
O=C(c1ccccc1Oc1ccccc1)N(Cc1cccnc1)c1nc2cc3c(cc2s1)OCCO3	-9.0	.	.	.	.
CCCCNS(=O)(=O)c1ccc2nc(SCC(=O)Nc3sccc3C#N)[nH]c2c1	-31.9	10.4	5.8	29.6*	.
COC(=O)c1ccc(NC(=O)Cn2ncn3nc(-c4ccc(F)cc4)cc3c2=O)cc1	2.0	.	.	.	.
SMILES	PriA SSB inh	DUSP3 inh	3CLpro inhibitor	CCHFV vOTU inh	Mtb hypoxia rep
CCCN1CCCc2cc(CCNC(=O)COc3ccc(Cl)cc3)ccc21	73.0*	.	.	.	.
O=C(c1ccc(S(=O)(=O)N2CCCCC2)cc1)N1CCc2ccccc2C1	-6.5	9.1	-0.1	-14.8	5.2
Cc1ccccc1NC(=O)CSc1ccc(-c2ccccn2)nn1	7.9	7.4	1.4	-2.9	39.5*
CCCn1cc(C(=O)N2CCN(C(=O)OCC)CC2)c2nn(-c3ccccc3)c(=O)c-2c1	-3.0	.	.	.	.
Cc1occc1-c1nc2s/c(=C\c3ccc(-c4cc(Cl)cc(Cl)c4)o3)c(=O)n2n1	-9.0	.	.	.	.
O=C(NN=C(Cc1ncc[nH]1)c1ccccc1)c1ccncc1	47.9*	.	.	.	-7.5
COc1ccccc1-n1nnc(-c2nnc(-c3ccncc3)o2)c1C	-16.0	.	.	.	.
O=C(COc1ccc(Cl)cc1Cl)Nc1c(C(=O)Nc2ccc3c(c2)OCO3)oc2ccccc12	-19.0	.	.	.	.
O=C(COc1coc(CN2CCN(c3ccccc3)CC2)cc1=O)Nc1ccc(F)cc1	45.6*	.	.	0.4	11.3
Cc1ccc2c(c1N)C(=O)c1ccccc1C2=O	10.2	.	.	20.4	.
CCOC(=O)N1CCN(c2cc(N)c([N+](=O)[O-])cc2F)CC1	5.5	15.7	6.7	34.7*	7.2
COc1ccc(-c2cn(CC(=O)N3CCN(c4ccccc4OC)CC3)nc2N(C)C)cc1	13.0	.	.	.	.
COC(=O)C1CCN(C2=C(NS(=O)(=O)c3ccc(Cl)cc3)C(=O)c3ccccc3C2=O)CC1	72.6*	31.0	0.9	6.4	14.6
CN1CCN(c2nc(-c3ccccc3)nc3sc(-c4ccccc4)cc23)CC1	-9.0	.	.	.	.
COCCC1CCCCN1C(=O)c1cc(COc2cccc(C(C)=O)c2)on1 (stereo not given)	-16.0	17.9	-3.4	-8.4	7.6
CCCN1CCCc2cc(CCNC(=O)COc3ccc(C)cc3)ccc21	64.3	.	.	.	.
C=CCNC(=S)NN=C(C)c1ccccn1	-5.4	.	.	.	15.1
CC(C)(Oc1ccc(Cl)cc1)C(=O)NCCNc1ccc(Nc2ccccn2)nn1	31.0*	.	.	.	.
O=S(=O)(c1cccs1)N1CCN(c2nc3ccccc3n2Cc2ccccc2)CC1	18.0	.	.	.	.
CS(=O)(=O)CCC(C(=O)Nc1ccc2c(c1)OCO2)N1Cc2ccccc2C1=O (stereo not given)	9.7	56.8*	-3.1	9.0	6.9
COC(=O)C1=CN(c2ccc(OC)cc2)C=C(C(=O)OC)C1c1ccc(C)c([N+](=O)[O-])c1	-8.0	-4.8	3.6	-7.8	10.9
COc1ccccc1/C=C/CN1CCC(n2nccc2NC(=O)CCc2ccccc2)CC1	101.5*	-2.2	-3.4	-6.1	-1.3
CSc1ccc(C(=O)C2CCCN(C)C2)cc1 (stereo not given)	-24.4	53.3*	-0.3	12.9	-0.9
O=C(O)c1cc(Cl)ccn1	67.9*	.	.	.	.
C=C1Nc2ccccc2N(CC(=O)Nc2nc(-c3ccccn3)cs2)C1=O	57.0	.	.	.	.
SMILES	PriA SSB inh	DUSP3 inh	3CLpro inhibitor	CCHFV vOTU inh	Mtb hypoxia rep
Cc1ccc2nc(NNC(=O)c3ccc(S(=O)(=O)N4CCc5ccccc5C4)cc3)sc2c1	95.0*	0.2	7.6	-2.2	10.1
Cc1ccccc1NCc1ccc(O)c2ncccc12	97.4*	22.5	0.4	3.1	0.6
O=C(CCS(=O)(=O)c1ccc(Cl)cc1)Nc1nnc(-c2cc3ccccc3o2)o1	-8.0	.	.	.	.
CN1C(=O)c2cccc(NC(=O)c3nc4ccccc4s3)c2C1=O	-10.0	.	.	.	.
CC1CN(C(=O)COC(=O)c2ccc(F)cc2Cl)CC(C)O1 (stereo not given)	-19.0	50.4*	3.6	11.7	15.7
O=C(NCc1ccco1)[C@H]1CCCN(c2ccc(-n3cccn3)nn2)C1	-8.0	.	.	.	.
O=C(CCCc1nc2ccccc2s1)Nc1ccccc1	14.0	13.1	-1.4	-4.5	11.5
COc1ccc(C(=O)N(C)C2CCN(C)CC2)cc1S(=O)(=O)Nc1cc(Cl)ccc1Cl	-8.9	52.4*	-0.7	.	-3.8
Cc1ccc(-c2ccc(N3CCN(C(=O)CC(C)C)CC3)nn2)cc1C	-7.0	.	.	.	.
COc1cc(-c2coc3c(C(=O)NCc4cccc(Cl)c4)cccc23)ccc1O	.	.	.	16.9	.
Cc1ccc(-n2nc(C)c3c(Cl)c(C(=O)NC(C)C)cnc32)cc1	-9.0	.	.	.	.
CCOc1cccc2cc(C(=O)N3CCN(c4ccccc4)CC3)oc12	27.0	.	.	.	.
COc1cccc2c1C(=O)c1c(O)c3c(c(O)c1C2=O)CC(O)(C(C)=O)CC3OC1CC(O)C(O)C(C)O1 (stereo not given)	22.4	.	.	3.7	.
Cc1oncc1C(=O)NCCn1ccnc1-c1ncccn1	46.0*	.	.	.	.
